Drawing on PubChem BioAssay (NCI), this text covers growth for 40 compounds.

This is part of a sample that, as a whole, favours compounds with a hit. Of some 83,000 tested, about 20% had one in any assay.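 Single-concentration screen, 48 h exposure, 96-well plates. Endpoint: percent growth. Below 10 = active.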 Unmarked numbers belong to inactive results. Calls of active or inactive are those of the source.

The test system of this assay is HL-60(TB) leukemia. Briefly: NCI-60 one-dose screen, 48 h (100 = growth as untreated, 0 = no growth, -100 = all killed). The note with it: 10 µM unless noted.
Turning to `O=C(Nc1cccc(-c2nc3ccccc3[nH]2)c1)c1cccc(NC(=O)c2ccco2)c1`, the growth was 88.9%.

For `Cc1cc(=O)oc2cc(Oc3nc(Br)cn4c(Br)cnc34)ccc12`, the growth is 30.8%. As to `O=C(/C=C/c1ccccc1)c1c[nH]c2ccccc2c1=O`, the growth is -12.9% (active). On to `CN1C(=O)N(C)C2(c3ccccc3)OC(=S)NC12c1ccccc1` (stereo not given), for which the growth was 95.6%. `COc1ccc(-c2nn(-c3ccc(NC(=O)c4cc(Cl)cc(Cl)c4)cc3)cc2-c2ccncc2)cc1Cl`: the growth is 20.3%. Turning to `CNC(=O)c1cc(Oc2ccc(NC(=O)Nc3ccc(Cl)c(OC4CCCCC4)c3)c(F)c2)ccn1`, the growth was 82.9%. With `CN1C(N2CCN(S(=O)(=O)c3ccccc3)CC2)=NS(=O)(=O)c2ccccc21`, the growth was 116%.

In the case of `Clc1ccc(-c2cn(-c3ccccc3)c(-c3ccccc3)n2)c(Cl)c1`, the growth was 52.1%. Regarding `Cc1csc(Nc2nc(-c3cccc(Cl)c3)nc(C(Cl)(Cl)Cl)n2)n1`, the growth was -10.2% (active). For `CS(=O)(=O)Nc1cc(-c2ccc3ncnc(Nc4ccc5c(cnn5Cc5ccncc5)c4)c3c2)cnc1Cl`, the growth was 15.4%. `CC(C)n1c(NCCc2ccc(O)c(O)c2)nc2c1c(=O)n(C)c(=O)n2C`: the growth was 99.3%. As for `Nc1nc2ccccc2c2c(=O)c3cc(Cl)ccc3sc12`, the growth is 103%. The same measure for `Cc1oc(-c2ccc(Cl)cc2Cl)cc1C(=O)Nc1nccs1`: 97.4%; for `CC(C)=CCC[C@](C)(O)[C@H]1CC[C@]2(C)[C@@H]1CC[C@@H]1[C@@]3(C)CC[C@H](OC(=O)CCC(=O)O)C(C)(C)[C@@H]3CC[C@]12C`: 4.34% [100 µM] (active). For `O=C1Nc2ccccc2/C1=C/c1cn(C(=O)c2ccc(Cl)cc2)c2ccccc12`, the growth was 150%.

With `COc1ccc2c(c1)c(-c1nonc1-c1cn(C)c3ccc(OC)cc13)cn2C`, the growth is -1.01% (active). With `O=C(Nc1cccc(C(F)(F)F)c1)Nc1ccc(OCc2nnc(-c3ccc(Cl)cc3)o2)c(F)c1`, the growth is 92.5%. With `CCN(CC)CC[n+]1cc2cc(OC)c(OC)cc2c2ccc3cc4c(cc3c21)OCO4`, the growth is -33.5% (active). For `CCOC(=O)C(Cc1ccc(OC)cc1)C(=O)OCC`, the growth is 3.77% (active). With `COc1ccc2nc(NC(=O)c3cccnc3Nc3cc(OC)c(OC)c(OC)c3)sc2c1`, the growth is 51.8%. As for `CCC(CCCN1C(=O)c2ccccc2C1=O)Nc1cc(OC)cc2cccnc12` (stereo not given), the growth was 86.1%.

`Cn1c(=O)c2c(nc3n(-c4ccc(Cl)cc4Cl)c(Sc4nc(-c5ccccc5)c(C#N)c(=O)[nH]4)cn23)n(C)c1=O`: the growth is 76.5%. As to `N=C1S/C(=C/c2ccc(-c3ccc4c(c3)C(=O)NC4=O)o2)C(=O)N1c1ccc(Br)cc1`, the growth was 50.5%.

In the case of `CN1CCN(C(=O)OCCOCCOC(=O)N2CCN(C)CC2)CC1`, the growth was 98.2%. With `Cc1ccc(NC(=S)N2CCOCC2)cc1C`, the growth is 103%.

On to `O=C(CN1C(=O)NC2NC(=O)NC21)N/N=C/c1ccc(Cl)cc1Cl` (stereo not given), for which the growth was 99.4%.

In the case of `C=CCOc1ccc(/C=C2\SC(=S)N(CCc3ccc(O)cc3)C2=O)cc1`, the growth is 38.9%. Turning to `CN(C)CCCNC(=O)c1cncnc1Nc1ccc2c(ccn2Cc2cccc(F)c2)c1`, the growth is 93.3%.

With `NC(=O)CC(NC(=O)COc1ccc(Cl)cc1Cl)C(=O)O` (stereo not given), the growth was 109%. Turning to `c1ccc(Nc2ccccn2)nc1`, the growth was 101%. On to `c1ccc(-c2n[nH]c(-c3ccccn3)n2)nc1`, for which the growth was 105%. Turning to `O=C1NC(=O)C(c2ccccc2)O1` (stereo not given), the growth was 99.5%.

Take `CN(C)c1ccc(C(c2ccc(O)cc2)c2ccc(N(C)C)cc2)cc1`: the growth was 87.1%. In the case of `Brc1ccc(-c2cn3ccnc3c(-c3ccc(Br)cc3)n2)cc1`, the growth was 30.2%. With `COc1ccc2[nH]c(O)c(/C=c3/ccc4c(c3)N=C(c3ccc(C(F)(F)F)cc3)N=4)c2c1`, the growth was 94.4%. Consider `CCC(C)CC(CC)NCCN1CCN(C(CC)CC(C)CC)C1=S` (stereo not given), for which the growth was 39.8%.

For `CCOC(=O)c1ccc(NC(C)=O)o1`, the growth was 80.6%. With `CCCCCCCCCCCCCCCCCCOc1cccc(CC(=O)OCC[N+](CC)(CC)CC)c1`, the growth was 9.38% (active). As for `COc1ccc(-c2nc3sc(-c4ccc(Cl)cc4)cn3n2)cc1`, the growth was 105%. The value for `c1ccn2nnnc2c1` was 116%.
